The full ranking holds about 33,000 sequences; the median of “E-score (-0.5 to 0.5)” is about -0.012, and the highest 2% start at about 0.27. The list comes from a sample in which the highest values are over-represented; it also holds similar and randomly drawn sequences.
molecular target: T1, Vhr1 (UniProt P40522); test: PBM E-score (8-mer binding enrichment) (E-score (-0.5 to 0.5)); higher = stronger / more preferred TF binding; conditions: protein concentration: 200 nM; construct: GST-full length
T1 sequence: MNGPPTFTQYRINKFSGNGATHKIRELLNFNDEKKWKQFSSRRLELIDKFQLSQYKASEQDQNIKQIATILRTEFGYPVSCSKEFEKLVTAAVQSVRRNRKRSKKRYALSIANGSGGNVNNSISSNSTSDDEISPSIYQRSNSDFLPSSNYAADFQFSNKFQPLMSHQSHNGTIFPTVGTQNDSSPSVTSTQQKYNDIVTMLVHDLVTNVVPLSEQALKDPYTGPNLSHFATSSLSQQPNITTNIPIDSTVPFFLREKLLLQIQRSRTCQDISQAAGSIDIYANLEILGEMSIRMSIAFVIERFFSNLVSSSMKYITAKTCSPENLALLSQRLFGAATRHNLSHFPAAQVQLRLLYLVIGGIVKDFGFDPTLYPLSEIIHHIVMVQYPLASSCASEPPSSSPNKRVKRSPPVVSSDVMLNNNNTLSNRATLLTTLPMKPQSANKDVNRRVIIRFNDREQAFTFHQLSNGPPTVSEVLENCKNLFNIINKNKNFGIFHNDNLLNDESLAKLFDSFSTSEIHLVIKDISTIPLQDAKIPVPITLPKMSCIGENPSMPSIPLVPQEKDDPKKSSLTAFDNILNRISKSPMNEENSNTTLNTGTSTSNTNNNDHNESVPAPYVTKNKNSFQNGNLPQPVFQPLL
Method: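 Universal 'all 10-mer' protein binding microarrays (Agilent AMADID 015681) probed with GST-tagged S. cerevisiae TFs (full-length or DBD) made by in vitro transcription/translation (PURExpress), about 100-200 nM. Bound TF was detected with fluorescent anti-GST. Each ungapped 8-mer (which stands for itself and its reverse complement) is scored by the PBM enrichment score (E-score), a modified Wilcoxon-Mann-Whitney statistic from -0.5 to +0.5, computed with the Universal PBM Analysis Suite. Scale: above 0.35 generally sequence-specific binding.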

Sequence | PBM E-score
CACTCATA | 0.179
TAGTCACA | 0.394
ACTATATA | 0.274
AACGAGTA | 0.134
ATACTATC | 0.128
GCGCTAAA | -0.142
ATAGGAGA | -0.00333
AATGGCTC | 0.137
CTCGAGTC | 0.235
GTCACCGA | 0.256
GCACTGAC | 0.0316
AATCAAGG | 0.0679
CAGTCAGC | 0.232
GAGTCTGC | -0.0315
GGGCTTGA | -0.125
AGGTCGTA | 0.107
CGTTTCGC | -0.0307
GTACTTCA | 0.114
TATGGGCA | 0.131
ATAATACA | 0.277
CTCGACTC | 0.19
CGAGCTCA | 0.144

Sequence | PBM E-score
ACTGGCTG | 0.0954
CATCATGC | 0.201
TAGACTCA | 0.221
AGAGCGCT | -0.249
AGTGGTGC | -0.0378
ACACACAG | 0.353
TCTCCACA | -0.0495
AGACTCCC | -0.00382
GTAATCAC | 0.198
CCGACTTA | -0.0517
AAGTCGCC | -0.0133
GTTAGTGA | 0.0216
GAGAGTCC | -0.0872
AATTGTTA | -0.0275
GGCTCAAC | -0.199
ATGACGCG | 0.162
ACGATTGA | 0.0265
GGTTGTGA | 0.143
CTGATTAC | 0.278
ACCCACTG | 0.22
AAAGCCAT | -0.0236
AGCTAAAG | -0.21

Sequence | PBM E-score
ACGCTCCC | -0.108
AGCGACTA | 0.211
CGTTGCCC | -0.166
AATCACTG | 0.374
AAGACTCA | 0.317
ACAACGCT | 0.0591
CCAGCTGG | 0.301
CACACAGG | 0.272
AACCCACT | 0.246
AGTAGTTA | 0.0583
GCGAACAC | -0.0481
GTAGCTTA | 0.00186
CAGGGTGA | 0.114
ACTAGTCA | 0.292
GTATATAC | 0.0568
ATCCGGAC | -0.192
GTACCTAA | -0.0816
CTCACCGA | 0.183
CACTCACG | 0.238
CTACTATC | 0.277
ACAGGTCC | -0.195
ACTAATCG | 0.251

Sequence | PBM E-score
ACACGGAG | -0.0139
GGACTCAA | 0.143
CAGGGTCG | 0.025
ACACAGCC | 0.232
AGAGTCGA | 0.157
CGTTAGTC | 0.132
TCCTGACA | 0.107
CGTCCTAG | -0.181
AAGCTTCC | -0.37
AGAGCCCT | -0.165
GTAATGTA | -0.131
AGAGTATC | -0.0198
AGACTTGC | -0.249
AGAGTCAC | 0.43
TCCCTGCA | 0.0302
CCGAATCG | 0.101
CCCATGAG | 0.227
CCGGTGGC | -0.0116
ACATAGAT | -0.0848
AGGAATCG | 0.0478
AAGCCACT | -0.0197
CATCACCA | 0.167

Sequence | PBM E-score
CACTGCCG | 0.173
CTTGTAAA | -0.0609
CCATTCAG | -0.0511
CAAGTCAC | 0.284
CCATATGA | 0.176
CGGTCACA | 0.0193
CGAAGAAC | 0.0807
GGAATTCC | -0.279
ACGATTGC | 0.0187
GAGTACTC | 0.345
AGGAGTCG | 0.339
ATTATACG | 0.303
GAAAATTC | -0.274
AGACTAAC | 0.0491
TGCGCGCA | 0.29
ATGGGTGC | 0.0292
AGGCTGGC | 0.00081
CCGTCATA | 0.139
CGTCACTC | -0.0595
CATGGGTA | 0.27
ACACAGCA | 0.286
ACTCACAC | 0.39

Reference: the supplement of paper PMC3334620
